Bioassay records as filed in PubChem.
D1 PAM: Potentiators of Human D1 Dopamine Receptor: qHTS; AID 504651, 2011; 0.036% of 360,000 active; HEK293 TREx D1 cells, calcium flux, dopamine EC20 potentiation; potentiation, % at 10 µM; in the data active = potentiation above about 30%; note: 0% is about no effect
Target sequence (P21728 whole entry, looked up): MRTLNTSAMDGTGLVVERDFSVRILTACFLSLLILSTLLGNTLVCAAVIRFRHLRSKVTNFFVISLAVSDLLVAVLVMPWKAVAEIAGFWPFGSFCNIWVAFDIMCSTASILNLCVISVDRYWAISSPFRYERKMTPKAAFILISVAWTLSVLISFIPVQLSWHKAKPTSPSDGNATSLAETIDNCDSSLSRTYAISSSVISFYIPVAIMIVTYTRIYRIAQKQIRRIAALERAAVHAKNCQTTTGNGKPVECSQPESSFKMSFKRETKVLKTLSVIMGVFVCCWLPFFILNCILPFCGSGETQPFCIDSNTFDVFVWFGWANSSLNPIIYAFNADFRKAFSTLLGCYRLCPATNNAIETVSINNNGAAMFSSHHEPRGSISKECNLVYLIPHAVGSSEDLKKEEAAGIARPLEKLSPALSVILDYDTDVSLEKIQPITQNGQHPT
TRHR ag: qHTS for Small Molecule Agonists and Allosteric Enhancers of Human TRH Receptor: Primary Screen for Agonists | Thyrotropin-releasing hormone receptor (Homo sapiens), P34981 | TRHR cells, calcium flux fluo-8, FDSS agonist mode | activation, % at 2 µM | 0.18% of 360,000 active; note: 0% is about no effect
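TRHR-expressing cells loaded with fluo-8 calcium dye; 23 nL library compound pin-transferred, kinetic FDSS fluorescence (Ex 480/Em 530) recorded about 180 s for agonist-induced calcium release, before a 10 nM TRH EC20 addition for potentiator mode.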
LDHA block: qHTS assay for inhibitors of human lactate dehydrogenase; AID 1347041, 2019; activity change, % (values are at about 110 or 230 µM); purified LDHA, NADH/diaphorase-resazurin fluorescence; active compounds read low; 0.15% of 480,000 active; L-lactate dehydrogenase A chain (Homo sapiens), P00338; in the data active = activity change below about -30%;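 note: plate controls were DMSO wells for no effect and wells without enzyme for full effect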
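Resorufin fluorescence (ex540/em590), read at 0 and 20 min after diaphorase/resazurin addition, reports the NADH left after a 5 min room-temperature reaction of 2 nM human LDH5 with 0.06 mM NADH and 0.2 mM pyruvate.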
D1 antag: Antagonist of Human D 1 Dopamine Receptor: qHTS; HEK293 TREx D1 cells, calcium flux, dopamine EC80; active compounds read low; AID 504652, 2011; 3.2% of 360,000 active; activity change, negative = inhibition, % at 10 µM; D(1A) dopamine receptor (Homo sapiens), P21728; in the data active = activity change below about -30%; note: % is set by controls: 0 for no effect and ±100 for the full control effect
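Compound effects on dopamine-evoked calcium signalling were measured in tetracycline-induced HEK293 Trex D1 cells. Dopamine at EC80 followed a 180 s compound pre-read, and fluorescence was tracked kinetically for 180 s more.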
D1 ag: Allosteric Agonists of the Human D1 Dopamine Receptor: qHTS; AID 504660, 2011; HEK293 T-REx D1 cells, calcium flux, agonist mode; activation, % at 2 µM; D(1A) dopamine receptor (Homo sapiens), P21728; 1% of 360,000 active; note: 0% is about no effect
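Agonism was scored from calcium flux recorded over 180 s (1 read/s) after pintool compound addition, following a 10-cycle baseline. Cells were inducible force-coupled HEK293 TREx D1, plated overnight at 30 C and loaded with no-wash calcium dye.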
TRHR PAM: qHTS for Small Molecule Agonists and Allosteric Enhancers of Human TRH Receptor: Primary Screen for Enhancers; Thyrotropin-releasing hormone receptor (Homo sapiens), P34981; 0.66% of 360,000 active; TRHR cells, fluo-8 calcium fluorescence, EC20 TRH enhancement; enhancement, % at 2 µM; AID 493056, 2011; in the data active = enhancement above about 30%; note: 0% is about no effect
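Enhancer read-out: after compound pinning and an initial kinetic agonist-mode read, an EC20 of TRH (10 nM final) was injected and fluo-8 calcium signal (Ex 480/Em 530) followed at 1 s/cycle for 100 cycles in TRHR-expressing cells.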
Numbers without * were called inactive; ! = not confirmed by another sample. Only some compounds are listed: those with a hit (about 3.6% of all), similar ones and a draw of the others. Cut-off read from the data, not from the text of the source, unless noted: active = activation above about 30%; inactive = the rest.

Results for C#CCNC(=O)CN(C)Cc1ccc(C(F)(F)F)cc1 ?
LDHA block: -3

What do the screens show for `CCn1c(=N)n(CC(O)COc2ccccc2)c2ccccc21` (stereo not drawn)?
D1 PAM: -2; TRHR ag: 0; LDHA block: -4; D1 antag: 9; D1 ag: 4; TRHR PAM: 4

How did Cc1ccc2nc(-c3cc(-c4ccccc4)no3)cn2c1 do in these assays?
D1 PAM: -17; TRHR ag: 0; LDHA block: -11; D1 antag: -53*; D1 ag: 1; TRHR PAM: -1

Results for CCn1c(=O)n(CC(=O)Nc2cc(OC)c(OC)c(OC)c2)c(=O)c2ccccc21 ?
D1 PAM: -5; TRHR ag: 0; LDHA block: -6; D1 antag: -45*; D1 ag: 0; TRHR PAM: 12

How did OCCOCCNc1ncnc2c1cnn2-c1ccccc1 do in these assays?
D1 PAM: -9; TRHR ag: 0; LDHA block: -15; D1 antag: -45*; D1 ag: 0; TRHR PAM: 23

Results for O=C(Cc1ccc(-c2ccccc2)cc1)Nc1ccccc1 ?
D1 PAM: 4; TRHR ag: 1; LDHA block: -8; D1 antag: -12; D1 ag: 33*; TRHR PAM: 10

What do the screens show for `COc1cccc2cc(-c3nnc(SCC(=O)Nc4ccc(C)cc4)n3N)oc12`?
LDHA block: -3

What do the screens show for `Cc1nc2nc(NCc3ccc(Cl)cc3)[nH]n2c(=O)c1CCC(=O)Nc1cccc2ccccc12`?
LDHA block: -1

Results for CC(C)(C)c1ccc(/C=C/C(=O)Nc2ccc(S(N)(=O)=O)cc2)cc1 ?
D1 PAM: -2; TRHR ag: -1; LDHA block: 1; D1 antag: -14; D1 ag: 33*; TRHR PAM: 8

What do the screens show for `Cc1ccccc1C(=O)Nc1c(C(=O)N(CCN(C)C)Cc2ccco2)oc2ccccc12`?
D1 PAM: -5; TRHR ag: 1; LDHA block: -2; D1 antag: -11; D1 ag: 10; TRHR PAM: -3

Results for COC(=O)COc1nc(C(C)C)c2c(c1C#N)CCCC2 ?
LDHA block: 9

Results for O=C(O)CCC(=O)N1N=C(c2ccccc2)CC1c1ccc2nccnc2c1 (stereo not drawn) ?
D1 PAM: -4; TRHR ag: 1; LDHA block: -14; D1 antag: 8; D1 ag: 1; TRHR PAM: -4

How did O=C(O)CCCNC(=O)CCCn1nnc2ccccc2c1=O do in these assays?
D1 PAM: -2; TRHR ag: 1; LDHA block: -3; D1 antag: 5; D1 ag: 0; TRHR PAM: 32*

Results for COC(=O)C1=C(C)N(Cc2ccccc2)C(=NCC(C)C)N[C@H]1c1ccccc1 ?
D1 PAM: -5; TRHR ag: 0; LDHA block: -6; D1 antag: 2; D1 ag: 40*!; TRHR PAM: -7

How did CCOc1ccccc1-n1nnnc1SCc1nc2ccccc2s1 do in these assays?
D1 PAM: -3; TRHR ag: 0; LDHA block: -8; D1 antag: -31*; D1 ag: 13; TRHR PAM: -11

Results for Cc1ccc2c(C(=O)CN3CCSCC3)c(C)[nH]c2c1 ?
D1 PAM: 0; TRHR ag: 0; LDHA block: -4; D1 antag: -44*; D1 ag: 2; TRHR PAM: -5

Results for CN(CC(=O)Nc1ccc(Cl)cc1)C(=O)c1cccc(S(=O)(=O)N2CCN(Cc3ccccc3)CC2)c1 ?
D1 PAM: -13; TRHR ag: 1; LDHA block: -2; D1 antag: -31*; D1 ag: 3; TRHR PAM: -7
